Data reported in PubChem BioAssay (NCATS).
Records with an inconclusive call do not appear. Calls of active or inactive are those of the source. Unless noted, the call rests on the fitted dose curve; in most records, active means well fitted curve in the direction sought with a large enough effect; inconclusive means small, poorly fitted or top-dose-only effect, or another doubt; inactive means no such curve, though single readings can be large; an effect the other way counts as inactive or inconclusive.

Columns and labels:
[1] = target: Ferritin light chain (Equus caballus) (UniProt P02791); assay: qHTS Validation Assay for Identification of Novel General Anesthetics (AID 2323); further: series mostly up to about 77 µM
Summary of the method: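 Normalized fluorescence response, scaled between free 1-AMA and 1-AMA/apoferritin complex, fitted to a four-parameter Hill equation for concentration-effect values. Binding mix: 10 uM horse-spleen apoferritin, 50% saturated 1-AMA in PBS; read 380/535 nm after 10 min.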

[2] = target: ATP-dependent DNA helicase Q1 (Homo sapiens) (UniProt P46063); assay: qHTS Validation Assay for Inhibitors of RecQ-Like Dna Helicase 1 (RECQ1) (AID 2353)
Summary of the method: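 50 nM RECQ1T1 preincubated 15 min with compound in Tris pH 8.0 buffer with MgCl2, DTT, Tween-20 and 2.5 ug/ml poly(dI-dC); started with 200 nM TAMRA/BHQ-2 forked duplex and 2 mM ATP. Unwinding read as fluorescence (525/598 nm), two reads 2 h apart.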

[3] = Cytometric Cell-Based qHTS for Inhibitors of the mTORC1 Signaling Pathway in MEF (Tsc2-/-, p53-/-) Cells (AID 2660);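 further: Tsc2 and p53 null MEFs carrying empty vector with compound for 24 h; percent of cells above a phospho-rpS6 to PI ratio cutoff in each well; series mostly up to about 38 µM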
Summary of the method: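 Cells are plated, treated with compound for 24 hrs at 37 degree Celsius, then fixed, blocked and immunostained for phospho-rpS6 Ser235/236. Propidium iodide counterstain follows. Per-well % positive cells is derived from the PI-normalized phospho-S6 signal.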

[4] = High Content Imaging Cell-Based qHTS for Inhibitors of the mTORC1 Signaling Pathway in MEF (Tsc2-/-, p53-/-) Cells (AID 2666);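 further: percent of cells scored positive for phospho-rpS6 Ser235/236 immunostaining by imaging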
Summary of the method: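 Cells were plated, dosed with compound after 24 hrs, and incubated another 24 hrs at 37 degree Celsius. Fixed cells were immunostained for phospho-rpS6 Ser235/236 and counterstained, and the normalized signal was scored as % active cells against rapamycin and DMSO controls.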

[5] = High Content Imaging Cell-Based qHTS for Inhibitors of the mTORC1 Signaling Pathway in MEF Cells (AID 2667);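 further: Tsc2-/- p53-/- MEFs stably re-expressing wild-type Tsc2 exposed 24 h; series mostly up to about 38 µM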
Summary of the method: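 Immunofluorescence for rpS6 phosphorylation in MEFs of Tsc2-/-, p53-/- background rescued with WT Tsc2. Compound exposure lasted 24 hrs. Inhibition was scored against rapamycin-treated control wells.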

[6] = Cytometry Cell-Based qHTS for Inhibitors of the mTORC1 Signaling Pathway in MEF cells (AID 2668);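 further: Tsc2-/- p53-/- mouse embryonic fibroblasts stably re-expressing wild-type Tsc2; percent cells positive for phospho-rpS6 Ser235/236 relative to propidium iodide stain; series mostly up to about 38 µM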
Summary of the method: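 In MEFs grown in DMEM + 10% FBS, a 24 hrs compound exposure preceded imaging of phospho-rpS6 Ser235/236 by laser-scanning cytometry.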

[7] = Validation screen for small molecules that induce DNA re-replication in MCF 10A normal breast cells (AID 463097); further: nearly all actives have a fitted effect of over 60% in size
Summary of the method: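 Following 48 hr compound incubation (37 C, 5% CO2), MCF 10A cells receive Hoechst for 40 min at 37 C. Nuclei are then scanned (excitation 405 nm, emission 500-530 nm) for total fluorescence intensity.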

[8] = target: Ubiquitin carboxyl-terminal hydrolase 2 (Homo sapiens) (UniProt O75604); assay: qHTS Validation Assay for Inhibitors of Ubiquitin-specific Protease USP2a Using CHOP2 as the Reporter (AID 463106)
Summary of the method: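 10nM USP2 core + cpd, 30min RT; add 25nM Ub-CHOP2/25nM substrate; 60min RT; FI 485/531nm. Buffer Tris pH 8.0, CaCl2, BME, CHAPS. Norm. to NEM = 100% inhibition; time-zero read flags fluorescent artifacts.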

[9] = target: DNA polymerase III PolC-type (Bacillus subtilis (strain 168)) (UniProt P13267); assay: qHTS Validation Assay for the Inhibitors of DNA Replication in Gram-Positive Bacteria (AID 485295);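 further: reconstituted holoenzyme with PolC plus beta clamp SSB and primase; PicoGreen fluorescence of double-stranded DNA made on primed circular M13 template; series mostly up to about 57 µM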
Summary of the method: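 Inhibition of DNA synthesis by the reconstituted PolC holoenzyme, monitored through PicoGreen staining of dsDNA formed from ssM13Gori, dNTPs and NTPs, with compound preincubation and room-temperature reaction.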

[10] = target: Tumor susceptibility gene 101 protein (Homo sapiens) (UniProt Q99816); assay: qHTS Validation Assay for Iinhibitors of HIV-1 Budding by Blocking the Interaction of PTAP/TSG101 (AID 485342; calls by dose curve)
Summary of the method: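 Compound wells held the Tsg101 binding domain (10 uM) and a FITC-conjugated PTAP peptide (50 nM) in buffer at pH 7.5 containing 0.15 M NaCl and 0.01% Tween 20; polarization was recorded after 20 min, r.t.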

[11] = qHTS Validation Assay to Find Inhibitors of Chronic Active B-Cell Receptor Signaling (AID 485345; active means well fitted curve in the direction sought with a large enough effect in the main read-out, with a control signal flat, not every such curve was filed as active)
Summary of the method: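 Read-out: ratio of filter-corrected green (IkappaBalpha fusion) to red (native) luciferase signal in doxycycline-induced TMD8 cells after 4 h at 37C. Titration spanned 46 uM–3 nM; Data were normalised to basal cells and 10 uM MG-132 wells.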

[12] = target: Beta-2 adrenergic receptor (Homo sapiens) (UniProt P07550); assay: qHTS validation assay of beta-arrestin-biased ligands of beta2-adrenergic receptor (AID 485366)
Summary of the method: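 Values derive from curve-fitted %Activity of a luminescent beta-arrestin recruitment reporter; compounds tested up to 46 microM on Tango cells for 18 hr at 37 degrees C, 5% CO2.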

[13] = target: ATP-dependent 6-phosphofructokinase (Trypanosoma brucei brucei) (UniProt O15648); assay: qHTS Validation Assay to Find Inhibitors of T. brucei phosphofructokinase (AID 485368); conditions: outcome: dose series up to 57.5 µM
Summary of the method: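 Enzyme reaction in triethanolamine buffer pH 8.0 with 5 mM MgCl2, 0.01% Tween20 and 0.1% BSA; PFK 1.25 nM, F6P 0.5 mM, ATP 0.1 mM, 45 min RT. ADP quantified by ADP-Glo.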

[14] = target: Thioredoxin reductase 1, cytoplasmic (Rattus norvegicus) (UniProt O89049); assay: qHTS Assay for Substrates of Mammalian Selenoprotein Thioredoxin Reductase 1 (TrxR1) (AID 488772);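 further: NADPH fluorescence in the first read after selenite addition and not the 8 min delta; series mostly up to about 57 µM; a drop in NADPH fluorescence below the no-compound background marks a TrxR1 substrate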
Summary of the method: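 Quantitative HTS in Tris-HCl buffer at pH 7.5 with EDTA and Tween-20, using rat TrxR1, 400 uM NADPH and 400 uM selenite (final). A fall in initial NADPH fluorescence relative to background marked substrate behaviour.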

[15] = target: RecQ-like DNA helicase BLM (Homo sapiens) (UniProt P54132); assay: qHTS Validation Assay for Inhibitors of Bloom's syndrome helicase (BLM) (AID 2364)
Summary of the method: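 Forked 20-bp duplex substrate (200 nM, TAMRA/BHQ-2) plus 2 mM ATP added after 15 min compound preincubation with 50 nM enzyme, pH 8.0, poly(dI-dC) 2.5 ug/ml. Strand separation followed by fluorescence (525/598 nm) over 2 h, normalized to enzyme-free and DMSO controls.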

[16] = Quantitative high throughput screen for delayed death inhibitors of the malarial parasite plastid, 96 hour incubation (AID 488745);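 further: luciferase-expressing P. falciparum in erythrocytes at 2% hematocrit and 0.1% parasitemia; series mostly up to about 29 µM; nearly all actives have a fitted effect of over 70% in size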
Summary of the method: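 Growth of reporter-bearing P. falciparum in red cells is measured after 96 h with compound, covering two erythrocytic cycles. Luminescence from the integrated luciferase serves as the growth signal.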

[17] = Quantitative high throughput screen for delayed death inhibitors of the malarial parasite plastid, 48 hour incubation (AID 488752); further: nearly all actives have a fitted effect of over 65% in size
Summary of the method: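 One parasite generation (48 h, 37 C, 5% CO2) of luciferase-reporter P. falciparum in erythrocytes is run with test compound; decreased luminescence indicates inhibited growth.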

Measured: Potency

DNA polymerase III PolC-type (Bacillus subtilis (strain 168)), sequence (P13267 whole entry, looked up): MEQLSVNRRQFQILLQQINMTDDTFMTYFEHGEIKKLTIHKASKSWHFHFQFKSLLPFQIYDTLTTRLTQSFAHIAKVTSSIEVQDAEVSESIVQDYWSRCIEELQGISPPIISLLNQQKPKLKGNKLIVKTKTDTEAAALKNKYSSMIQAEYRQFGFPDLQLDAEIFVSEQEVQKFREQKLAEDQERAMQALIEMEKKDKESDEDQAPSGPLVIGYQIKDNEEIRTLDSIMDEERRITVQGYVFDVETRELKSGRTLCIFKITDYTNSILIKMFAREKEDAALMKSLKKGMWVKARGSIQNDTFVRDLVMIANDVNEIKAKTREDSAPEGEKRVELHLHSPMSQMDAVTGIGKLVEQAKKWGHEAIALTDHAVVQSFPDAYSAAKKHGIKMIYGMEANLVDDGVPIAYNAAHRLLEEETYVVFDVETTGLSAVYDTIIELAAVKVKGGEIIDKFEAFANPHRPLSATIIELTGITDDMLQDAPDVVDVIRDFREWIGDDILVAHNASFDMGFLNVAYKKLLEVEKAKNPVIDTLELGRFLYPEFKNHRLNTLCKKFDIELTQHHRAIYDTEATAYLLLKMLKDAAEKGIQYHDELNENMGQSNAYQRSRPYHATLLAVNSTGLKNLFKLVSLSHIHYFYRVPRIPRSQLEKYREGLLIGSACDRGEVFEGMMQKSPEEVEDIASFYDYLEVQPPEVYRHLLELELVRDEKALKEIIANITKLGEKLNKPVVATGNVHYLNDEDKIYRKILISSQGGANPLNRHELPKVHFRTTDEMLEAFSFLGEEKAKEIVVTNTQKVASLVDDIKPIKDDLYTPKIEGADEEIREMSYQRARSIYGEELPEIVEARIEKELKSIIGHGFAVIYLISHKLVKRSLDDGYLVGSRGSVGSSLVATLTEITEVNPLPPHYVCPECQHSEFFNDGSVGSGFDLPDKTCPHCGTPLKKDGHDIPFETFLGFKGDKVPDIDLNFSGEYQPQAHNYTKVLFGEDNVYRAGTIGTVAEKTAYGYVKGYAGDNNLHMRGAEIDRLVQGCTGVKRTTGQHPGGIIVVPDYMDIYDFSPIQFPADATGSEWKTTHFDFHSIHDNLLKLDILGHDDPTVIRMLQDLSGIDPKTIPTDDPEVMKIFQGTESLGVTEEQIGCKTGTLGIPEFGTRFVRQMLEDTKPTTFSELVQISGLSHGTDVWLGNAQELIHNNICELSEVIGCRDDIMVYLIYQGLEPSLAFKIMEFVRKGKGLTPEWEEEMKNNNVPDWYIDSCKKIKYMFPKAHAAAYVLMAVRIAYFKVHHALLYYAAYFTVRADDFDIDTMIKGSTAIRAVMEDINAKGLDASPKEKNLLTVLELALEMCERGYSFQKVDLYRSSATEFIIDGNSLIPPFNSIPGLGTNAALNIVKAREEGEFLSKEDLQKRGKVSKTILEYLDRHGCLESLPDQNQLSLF
Thioredoxin reductase 1, cytoplasmic (Rattus norvegicus), sequence (O89049 whole entry, looked up): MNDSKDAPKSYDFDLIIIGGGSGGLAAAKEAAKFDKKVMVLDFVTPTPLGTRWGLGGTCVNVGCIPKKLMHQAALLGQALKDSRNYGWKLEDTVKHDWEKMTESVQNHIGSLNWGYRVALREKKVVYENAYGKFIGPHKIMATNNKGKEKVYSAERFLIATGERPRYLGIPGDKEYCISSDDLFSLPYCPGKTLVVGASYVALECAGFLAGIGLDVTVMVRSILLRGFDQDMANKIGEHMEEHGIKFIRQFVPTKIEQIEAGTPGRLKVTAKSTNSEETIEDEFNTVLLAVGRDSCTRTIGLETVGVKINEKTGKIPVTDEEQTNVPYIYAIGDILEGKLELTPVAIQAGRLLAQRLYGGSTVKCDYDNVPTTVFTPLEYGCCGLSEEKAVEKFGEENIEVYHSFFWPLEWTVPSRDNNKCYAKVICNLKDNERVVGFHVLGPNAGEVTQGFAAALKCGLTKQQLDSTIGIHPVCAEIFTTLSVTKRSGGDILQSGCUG
Beta-2 adrenergic receptor (Homo sapiens), sequence (P07550 whole entry, looked up): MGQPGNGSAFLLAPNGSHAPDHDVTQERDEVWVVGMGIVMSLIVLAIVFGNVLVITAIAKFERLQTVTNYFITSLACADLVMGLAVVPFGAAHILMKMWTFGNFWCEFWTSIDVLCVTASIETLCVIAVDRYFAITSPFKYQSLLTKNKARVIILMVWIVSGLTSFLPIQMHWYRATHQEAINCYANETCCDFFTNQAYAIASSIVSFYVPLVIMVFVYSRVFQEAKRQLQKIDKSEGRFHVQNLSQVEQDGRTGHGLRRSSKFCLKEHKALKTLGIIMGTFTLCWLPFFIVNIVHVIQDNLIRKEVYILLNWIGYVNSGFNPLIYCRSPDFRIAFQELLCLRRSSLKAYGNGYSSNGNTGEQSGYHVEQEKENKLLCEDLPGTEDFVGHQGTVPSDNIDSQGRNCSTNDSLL
Tumor susceptibility gene 101 protein (Homo sapiens), sequence (Q99816 whole entry, looked up, the tested form may be a part): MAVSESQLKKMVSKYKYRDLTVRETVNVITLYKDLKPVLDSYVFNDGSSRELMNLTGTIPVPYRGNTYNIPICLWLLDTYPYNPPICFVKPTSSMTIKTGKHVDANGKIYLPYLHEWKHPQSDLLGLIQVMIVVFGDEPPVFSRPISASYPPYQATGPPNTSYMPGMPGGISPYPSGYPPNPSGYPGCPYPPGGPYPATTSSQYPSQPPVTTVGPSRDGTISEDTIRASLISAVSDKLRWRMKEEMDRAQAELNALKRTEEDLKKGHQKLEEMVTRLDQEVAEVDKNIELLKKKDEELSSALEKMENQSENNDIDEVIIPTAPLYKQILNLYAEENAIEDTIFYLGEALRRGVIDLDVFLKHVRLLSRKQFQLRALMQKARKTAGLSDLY
ATP-dependent 6-phosphofructokinase (Trypanosoma brucei brucei), sequence (O15648 whole entry, looked up): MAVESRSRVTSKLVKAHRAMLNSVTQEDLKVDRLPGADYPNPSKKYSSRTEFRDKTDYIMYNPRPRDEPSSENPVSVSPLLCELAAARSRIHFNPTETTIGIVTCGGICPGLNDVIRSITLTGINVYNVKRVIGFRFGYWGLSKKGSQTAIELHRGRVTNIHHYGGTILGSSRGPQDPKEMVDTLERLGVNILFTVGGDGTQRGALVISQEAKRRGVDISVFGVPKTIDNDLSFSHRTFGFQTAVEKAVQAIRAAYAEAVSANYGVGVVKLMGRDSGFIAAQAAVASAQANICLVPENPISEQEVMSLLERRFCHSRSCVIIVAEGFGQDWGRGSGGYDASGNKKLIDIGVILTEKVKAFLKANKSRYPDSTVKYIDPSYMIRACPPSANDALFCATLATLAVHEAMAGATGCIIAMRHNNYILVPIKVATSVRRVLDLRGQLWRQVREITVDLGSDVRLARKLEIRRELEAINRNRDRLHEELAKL
Ubiquitin carboxyl-terminal hydrolase 2 (Homo sapiens), sequence (O75604 whole entry, looked up): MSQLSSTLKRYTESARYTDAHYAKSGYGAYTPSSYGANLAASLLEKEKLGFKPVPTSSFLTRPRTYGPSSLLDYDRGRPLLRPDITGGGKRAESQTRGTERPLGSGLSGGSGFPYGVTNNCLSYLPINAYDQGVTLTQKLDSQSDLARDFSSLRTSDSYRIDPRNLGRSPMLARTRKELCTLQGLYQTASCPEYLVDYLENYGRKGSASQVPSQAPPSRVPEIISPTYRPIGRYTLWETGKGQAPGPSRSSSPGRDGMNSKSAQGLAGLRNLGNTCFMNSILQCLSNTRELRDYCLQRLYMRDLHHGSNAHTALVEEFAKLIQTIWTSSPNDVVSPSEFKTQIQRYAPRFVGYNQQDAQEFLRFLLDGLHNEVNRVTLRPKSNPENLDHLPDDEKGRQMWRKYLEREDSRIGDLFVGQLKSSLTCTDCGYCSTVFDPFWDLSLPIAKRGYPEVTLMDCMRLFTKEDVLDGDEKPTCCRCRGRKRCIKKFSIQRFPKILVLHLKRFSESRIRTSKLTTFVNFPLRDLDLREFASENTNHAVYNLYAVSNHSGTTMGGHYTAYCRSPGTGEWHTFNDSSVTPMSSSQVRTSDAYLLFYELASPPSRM
Ferritin light chain (Equus caballus), sequence (P02791 2-175 limits assumed): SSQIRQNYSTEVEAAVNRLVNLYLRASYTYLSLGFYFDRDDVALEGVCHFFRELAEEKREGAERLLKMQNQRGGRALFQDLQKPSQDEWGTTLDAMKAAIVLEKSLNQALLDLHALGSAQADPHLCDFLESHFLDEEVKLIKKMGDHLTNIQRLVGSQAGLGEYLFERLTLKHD
ATP-dependent DNA helicase Q1 (Homo sapiens), sequence (P46063 whole entry, looked up): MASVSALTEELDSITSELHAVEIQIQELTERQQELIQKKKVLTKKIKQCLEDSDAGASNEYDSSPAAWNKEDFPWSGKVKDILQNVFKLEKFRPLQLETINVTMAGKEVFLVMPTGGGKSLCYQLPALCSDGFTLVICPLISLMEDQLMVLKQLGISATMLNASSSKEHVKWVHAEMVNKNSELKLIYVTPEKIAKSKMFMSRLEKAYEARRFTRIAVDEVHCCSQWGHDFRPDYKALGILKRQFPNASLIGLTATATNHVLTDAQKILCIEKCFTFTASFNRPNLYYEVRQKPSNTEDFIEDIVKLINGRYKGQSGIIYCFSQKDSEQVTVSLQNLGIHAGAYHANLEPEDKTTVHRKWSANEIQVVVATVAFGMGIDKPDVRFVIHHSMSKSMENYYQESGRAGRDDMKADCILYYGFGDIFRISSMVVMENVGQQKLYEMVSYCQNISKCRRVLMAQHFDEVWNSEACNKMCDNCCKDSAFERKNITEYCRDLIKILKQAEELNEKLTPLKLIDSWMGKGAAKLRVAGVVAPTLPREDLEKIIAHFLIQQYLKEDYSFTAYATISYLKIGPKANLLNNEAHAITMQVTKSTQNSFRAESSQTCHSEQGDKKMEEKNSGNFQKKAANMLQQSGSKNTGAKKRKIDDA

CCCN1C[C@H](CSC)C[C@@H]2c3cccc4[nH]cc(c34)C[C@H]21
inactive: [1] | [2] | [3] | [4] | [5] | [6] | [7] | [8] | [9] | [10] | [11] | [12] | [13] | [14]

C[C@@H](O)[C@H]1C(=O)N2C(C(=O)O)=C(SCCN=CN)C[C@H]12
inactive: [3] | [4] | [5] | [6] | [8] | [9] | [10] | [11] | [12] | [13] | [14]

COC(=O)[C@@H](N)Cc1ccc(O)c(O)c1
inactive: [1] | [15] | [3] | [4] | [5] | [6] | [7] | [8] | [9] | [10] | [11] | [12] | [13] | [16] | [17]

CCN(CC)CCCN(c1ccccc1)C1Cc2ccccc2C1
inactive: [3] | [4] | [8] | [9] | [10] | [11] | [12] | [14]

CC(C)(Oc1ccc(CCNC(=O)c2ccc(Cl)cc2)cc1)C(=O)O
inactive: [3] | [4] | [5] | [6] | [8] | [9] | [10] | [11] | [12] | [13] | [14]

CCOC(=O)c1cnc2c(cnn2CC)c1NN=C(C)C
inactive: [1] | [3] | [4] | [5] | [6] | [7] | [8] | [9] | [10] | [11] | [12] | [13] | [16] | [17] | [14]

CN1C[C@H](C(=O)N[C@]2(C)O[C@@]3(O)[C@@H]4CCCN4C(=O)[C@H](Cc4ccccc4)N3C2=O)C[C@@H]2c3cccc4[nH]cc(c34)C[C@H]21
inactive: [3] | [4] | [5] | [6] | [8] | [9] | [10] | [11] | [12] | [13]

Cc1cccc(C)c1NC(=O)C(C)N (stereo not drawn)
inactive: [3] | [4] | [5] | [6] | [8] | [9] | [10] | [11] | [12] | [14]

Cc1nc2ccccn2c(=O)c1CCN1CCC(C(=O)c2ccc(F)cc2)CC1
inactive: [1] | [15] | [3] | [4] | [5] | [6] | [7] | [8] | [9] | [10] | [11] | [12] | [13] | [16] | [17] | [14]

CSc1ccc(C(=O)c2[nH]c(=O)[nH]c2C)cc1
inactive: [1] | [2] | [3] | [4] | [5] | [6] | [7] | [8] | [9] | [10] | [11] | [12] | [16] | [17] | [14]

NC(N)=N/N=C/c1c(Cl)cccc1Cl
inactive: [1] | [3] | [4] | [5] | [7] | [8] | [9] | [10] | [11] | [12] | [13] | [17] | [14]
